Screening results as filed in PubChem BioAssay.
Only some compounds are listed: those with a hit (about 3% of all), similar ones and a draw of the others.
MITF TRPM1 inh = inhibitors of MITF-dependent TRPM1 promoter reporter, primary screen, cell-based, SK-MEL-5, single point, luciferase; SK-MEL-5 TRPM1 promoter luciferase, 24 h; inhibition, % at 12.5 µM; actives 0.83% (n = 330,000); AID 488899, 2010;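 active means mean inhibition across replicates of 60% or more, whatever share of single replicates reaches that level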
TROY NFkB inh = inhibitors of TROY-driven NF-kB signaling, primary screen, Q293 LMP1-TROYcd cells, NF-kB luciferase, uHTS; inhibition, % at 10 µM; AID 1347056, 2019; Q293 LMP1-TROYcd NF-kB luciferase reporter, 4 h; actives 0.98% (n = 360,000);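 active means compounds whose plate-normalised and pattern-corrected inhibition of the luciferase reporter signal at the single screening dose is 50% or more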
LMP1 NFkB inh = EBV LMP1-driven NF-kappaB luciferase reporter inhibitors, primary screen, cell-based, luminescence, single point | LMP1-induced NF-kappaB luciferase reporter cells | inhibition, % at 12.5 µM | actives 0.69% (n = 350,000) | AID 504558, 2011; in the data active means inhibition above about 41%;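 further: 0% = neutral control wells and 100% = reference inhibitor control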
TWEAK Fn14 block = inhibitors of TWEAK-Fn14 signaling, primary screen, luciferase reporter cells, uHTS | TWEAK-stimulated Fn14 reporter cells, luciferase luminescence, 8 h | inhibition, % at 10 µM | actives 2% (n = 360,000) | AID 1159606, 2016; in the data active means inhibition above about 50%
MITF TRPM1 HTS = activators of MITF-driven TRPM1 promoter reporter, primary screen, cell-based, SK-MEL-5, luciferase, single point. SK-MEL-5 TRPM1-promoter luciferase, 24 h; % of positive control, neutral wells = 0. AID 588334, 2011. actives 0.75% (n = 300,000). activation, % at 12.5 µM;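 active means mean activation of at least 80% with every replicate also reaching 80%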;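 further: 0% = neutral control wells and 100% = parthenolide positive control wells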
LGR2 inh = inhibitors of bursicon-induced LGR2 CRE-luciferase signal, primary screen, cell-based, HEK293, CRE-luciferase reporter, bursicon stimulation. Drosophila bursicon receptor LGR2 (rickets). AID 720647, 2013. actives 0.35% (n = 380,000). bursicon-stimulated, 4 h. inhibition, % at 9.99 µM;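 active means drop in luminescence signal, shown as inhibition above about 50% in the replicate tests, limit read from the data, passing the limit was not always enough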;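 further: agonist challenge used bursicon conditioned medium at about half maximal strength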
Numbers without * were called inactive; ? = inconclusive; . = no result shown.

SMILES	MITF TRPM1 inh	TROY NFkB inh	LMP1 NFkB inh	TWEAK Fn14 block	MITF TRPM1 HTS	LGR2 inh
Cn1nc(-c2ccc(N3CCOCC3)c(NS(=O)(=O)c3ccc(Cl)cc3)c2)c2ccccc2c1=O	17.7	.	4.5	60.6*	-16.9	.
COc1cnn(-c2ccc(Br)cc2)c(=O)c1SCc1ccccc1	-27.0	-54.7	-18.3	-15.3	27.0	-31.5
CCCC[n+]1ccn(C2=C([O-])c3ccccc3C(=O)/C2=N\S(=O)(=O)c2ccc(Br)cc2)c1	93.6*	-11.9	8.0	16.4	-94.2	12.8
COc1ccc(C(=O)/C=C/C(=O)N(CC(=O)NC2CCCCC2)Cc2ccccc2)c(O)c1	99.6*	3.0	-5.3	42.7	-99.3	100.0*
COCC(=O)N(C)C[C@@H]1Oc2cc(-c3ccc(C#N)cc3)ccc2S(=O)(=O)N([C@@H](C)CO)C[C@H]1C	.	.	.	.	.	-6.6
COc1ccc(N/C=C\C(=O)c2ccc3ccccc3c2)cc1	-87.0	-26.4	-22.1	-16.8	.	-48.3
Cc1ccc(C)c(S(=O)(=O)N2CCN(C(=O)c3cc(-c4cccs4)nn3-c3ccccc3)CC2)c1	13.1	33.1	3.9	63.9*	-13.0	32.2
COc1ccc(-n2ncc3c(NCCCN4CCOCC4)ncnc32)cc1	-41.3	59.2*	-0.2	74.3*	42.3	-18.2
CCN(CC)c1ccc(N)cc1	86.4*	5.5	?	-7.8	-85.5	.
CN(C)c1ccc(CNc2ccc3c(c2)ncn3C(C)(C)C)cc1	3.2	86.6*	-6.6	58.4*	-2.7	5.1
CN(C)CCCN(C(=O)c1ccc(Cl)s1)c1nc2cc3c(cc2s1)OCO3	82.8*	-54.0	-3.4	-4.1	-81.6	4.1
COC(=O)C1=C(C)N(Cc2ccccc2)C(=NCc2ccc(OC)cc2)N[C@H]1c1cccc(F)c1	?	-4.0	19.0	-4.3	-57.2	8.8
CCCNC(=O)Nc1ccc2c(c1)OC[C@@H](C)N(C(=O)c1ccccc1F)C[C@@H](C)[C@@H](OC)CN(C)C2=O	.	.	.	.	.	2.4
COc1ccc2cc(-c3cc(C(=O)OCC(=O)NC4CCS(=O)(=O)C4)c4ccccc4n3)ccc2c1 (stereo unspecified)	-9.2	-63.5	49.8*	-0.2	9.7	31.7
Cc1ccc2[nH]c3c(N4CCc5ccccc5C4)ncnc3c2c1	19.4	31.6	26.1	63.4*	-18.7	.
COc1ccc(COC(=O)c2cc([N+](=O)[O-])ccc2N2CCOCC2)cc1F	66.1*	9.6	1.3	35.8	-66.1	-9.3
CC1CN(c2cc(=O)n(-c3ccccc3)c(=O)[nH]2)CC(C)O1 (stereo unspecified)	6.2	-3.0	60.6*	2.1	-8.8	4.8
COc1ccc(NC(=O)N(C)C[C@@H]2OCCCC[C@H](C)Oc3ccc(NC(=O)NC4CCCCC4)cc3C(=O)N([C@H](C)CO)C[C@@H]2C)cc1	.	.	.	.	.	57.2*
COc1ccc(NC(=O)N(C)C[C@H]2OCCCC[C@@H](C)Oc3ccc(NS(=O)(=O)c4cccs4)cc3C(=O)N([C@@H](C)CO)C[C@H]2C)cc1	.	.	.	.	.	3.2
COP(C)(=O)c1c(C)nn(-c2ccccc2)c1C (stereo unspecified)	-3.0	.	-3.0	68.6*	6.0	.
O=C(c1cccnc1)N1CC(=O)N2[C@H](CO)[C@H](c3ccc(/C=C/c4ccccc4)cc3)[C@H]2C1	.	.	.	.	.	-1.1
O=C(c1ccc2c(c1)OCO2)N1C[C@H]2[C@@H](c3ccccc31)[C@@H](CO)N2Cc1ccccc1Cl	.	.	.	.	.	-15.1
O=c1[nH]c(C2CCN(S(=O)(=O)c3ccccc3C(F)(F)F)CC2)nc2c1nnn2Cc1ccccc1	6.7	50.7*	-5.9	-41.4	-8.8	11.8
COCC(=O)Nc1ccc2c(c1)C(=O)N(C)C[C@@H](OC)[C@H](C)CN(C(=O)CC1CC1)[C@@H](C)CO2	.	.	.	.	.	12.1
CC(=O)N(CCc1ccccc1C)Cc1cc2cc3c(cc2[nH]c1=O)OCO3	1.5	.	8.1	99.6*	1.0	.
SMILES	MITF TRPM1 inh	TROY NFkB inh	LMP1 NFkB inh	TWEAK Fn14 block	MITF TRPM1 HTS	LGR2 inh
C[C@@H]1CN([C@@H](C)CO)C(=O)c2cc(NS(=O)(=O)c3cccs3)ccc2O[C@H]1CN(C)S(=O)(=O)c1ccc(Cl)cc1	.	.	.	.	.	-20.6
CO[C@H]1CN(C)C(=O)c2cc(NC(C)=O)ccc2OC[C@H](C)N(C(=O)c2cccnc2)C[C@H]1C	.	.	.	.	.	-1.8
CC(C)c1nnc(NC(=O)c2nc(S(=O)(=O)Cc3ccccc3F)ncc2Cl)s1	.	.	.	.	.	-16.2
Cc1ccc(-c2csc(NC(=O)/C=C/c3cccs3)n2)cc1C	10.0	3.1	20.7	19.9	-9.1	7.2
Cc1noc(C)c1NC(=O)N(C)C[C@@H]1OCCCC[C@@H](C)Oc2ccc(NS(C)(=O)=O)cc2C(=O)N([C@H](C)CO)C[C@@H]1C	.	.	.	.	.	11.8
Oc1c(CN2CCOCC2)cc(COCc2ccccc2)c2cccnc12	84.6*	8.5	76.0*	15.3	-85.8	31.4
ClC1=C(Cl)C(Cl)=C(Cl)C1=C/C=C/c1ccccc1	91.5*	-3.9	70.1*	22.6	-90.8	2.4
COc1ccc(NC(=O)Nc2ccc3c(c2)CC(=O)N([C@@H](C)CO)C[C@H](C)[C@H](CN(C)Cc2ccccc2)O3)cc1	.	.	.	.	.	18.3
COc1ccc(C)cc1Nc1n[n+](-c2ccccc2)c(-c2c(OC)ccc3ccccc23)s1	66.4*	46.9	44.2*	57.9*	-63.9	44.2
O=C(Cc1ccncc1)N1CC[C@@H]2[C@H]1c1cc(-c3cccc(F)c3)ccc1N[C@@H]2CO	.	.	.	.	.	-15.5
